# Experimental data published in PubChem BioAssay (NCATS).
# Results filed as inconclusive are left out. Entries that show only a call come without a potency. Unmarked numbers belong to inactive results. The source made the active and inactive calls. Calls follow the shape of the dose curve; as a rule, active = well fitted inhibition curve with a large enough effect; inconclusive = small, poorly fitted or top-dose-only effect; inactive = flat fitted curve, though single readings scatter.
# Key:
# Test in all cases: qHTS profiling for inhibitors of Plasmodium falciparum proliferation (AID 504749); also: nearly all actives have a fitted effect of over 60% in size
# Settings in all cases: P. falciparum in erythrocytes, SYBR Green DNA, 72 h; series mostly up to 28.7 µM
# CP256 = system: CP256
# Outline: (§1)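 Three-day growth assay of blood-stage parasites in erythrocytes (0.3% parasitemia, 2.5% hematocrit) at 37 C, 5% CO2, quantified by SYBR Green DNA staining after overnight detergent lysis.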
# CP260 = system: CP260
# Outline: as §1
# CP262 = system: CP262
# Outline: as §1
# CP265 = system: CP265
# Outline: as §1
# CP268 = system: CP268
# Outline: as §1
# CP269 = system: CP269
# Outline: as §1
# CP286 = system: CP286
# Outline: as §1
# CP291 = system: CP291
# Outline: as §1
# CP297 = system: CP297
# Outline: as §1
# CP305 = system: CP305
# Outline: as §1
# CP315 = system: CP315
# Outline: as §1
# CP325 = system: CP325
# Outline: as §1
# CP329 = system: CP329
# Outline: as §1
# CP335 = system: CP335
# Outline: as §1
# DFO2036 = system: DFO2036
# Outline: as §1
# DIV14 = system: DIV14
# Outline: as §1
# DIV17 = system: DIV17
# Outline: as §1
# DIV30 = system: DIV30
# Outline: as §1
# Dd2 = system: Dd2
# Outline: as §1
# ECU = system: ECU
# Outline: as §1
# FAB9 = system: FAB9
# Outline: as §1
# GB4 = system: GB4
# Outline: as §1
# HB3 = system: HB3
# Outline: as §1
# ICS = system: ICS
# Outline: as §1
# JCK = system: JCK
# Outline: as §1
# N140 = system: N140
# Outline: as §1
# P94_40 = system: P94_40
# Outline: as §1
# PAD = system: PAD
# Outline: as §1
# PC15 = system: PC15
# Outline: as §1
# PC26 = system: PC26
# Outline: as §1
# PC49 = system: PC49
# Outline: as §1
# SC27B = system: SC27B
# Outline: as §1
# TAB109 = system: TAB109
# Outline: as §1
# TAB113 = system: TAB113
# Outline: as §1
# TAB165 = system: TAB165
# Outline: as §1
# W2 = system: W2
# Outline: as §1
# Potency is read from the fitted curve at half-maximal effect.
smiles,measurement,setting,value
CCOC(=O)c1cncn1[C@@H](C)c1ccccc1,Potency,CP256,inactive
same,Potency,CP260,inactive
same,Potency,CP262,inactive
same,Potency,CP265,inactive
same,Potency,CP268,inactive
same,Potency,CP269,inactive
same,Potency,CP286,inactive
same,Potency,CP291,inactive
same,Potency,CP297,inactive
same,Potency,CP305,inactive
same,Potency,CP315,inactive
same,Potency,CP325,inactive
same,Potency,CP329,inactive
same,Potency,CP335,inactive
same,Potency,DFO2036,inactive
same,Potency,DIV14,inactive
same,Potency,DIV17,inactive
same,Potency,DIV30,inactive
same,Potency,Dd2,inactive
same,Potency,ECU,inactive
same,Potency,FAB9,inactive
same,Potency,GB4,inactive
same,Potency,HB3,inactive
same,Potency,ICS,inactive
same,Potency,JCK,inactive
same,Potency,N140,inactive
same,Potency,P94_40,inactive
same,Potency,PAD,inactive
same,Potency,PC15,inactive
same,Potency,PC26,inactive
same,Potency,PC49,inactive
same,Potency,SC27B,inactive
same,Potency,TAB109,inactive
same,Potency,TAB113,inactive
same,Potency,TAB165,inactive
same,Potency,W2,1.81 µM (active)
